“And” between values parts separate entries of the source, which are not always exact repeats. Equal entries are not always repeated. Results filed as inconclusive are left out. Values without a mark were called inactive. The call rests on the fitted dose curve; in most records, active means well fitted inhibition curve with a large enough effect; inconclusive means small, poorly fitted or top-dose-only effect; inactive means flat fitted curve, though single readings scatter.
These molecules were tested on KB-3-1 (assay: Cytotoxic Profiling of Annotated Libraries Using Quantitative High-Throughput Screening (AID 1296008; further: nearly all actives have a fitted effect of over 60% in size)). Conditions: Five cell lines viability, CellTiter-Glo ATP luminescence, 48-72 h; max response: active compounds read low.
Method in brief: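 Compounds were pin-transferred onto cells and incubated 48 or 72 hr at 37 degree Celsius, 95% humidity. CellTiter-Glo was added, plates sat 10 min at room temperature, then ATP-coupled luminescence was imaged as the viability read-out.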
On the % scale 0 is the no-effect control and ±100 the full control effect.

Row | Compound | max response
1 | CC(C)(C)c1ccc2c(S(=O)(=O)O)c(C(C)(C)C)ccc2c1 | 3.96%
2 | CC(=O)N[C@@H](C=O)[C@@H](O)[C@H](O)[C@H](O)CO | 2.45%
3 | O=C(/C=C/c1cccc(F)c1)NC1CC1 | -16.5%
4 | O=C(NNCS(=O)(=O)O)c1ccncc1 | -1.07%
5 | O=C(O)CC/C=C\CC[C@@H]1[C@@H](N2CCCCC2)[C@@H](O)C[C@@H]1OCc1ccc(-c2ccccc2)cc1 | -15.9%
6 | CCCCCc1ccc(C)cc1O | -0.225%
7 | CC(C)C[C@@H](NC(=O)[C@@H](O)[C@H](N)Cc1ccccc1)C(=O)O | 11%
8 | CCCCCCCCCCCCCCCCCCOCC(COP(=O)([O-])OCC[N+](C)(C)C)OC (configuration not stated) | 0.811%
9 | NC(Cc1ccccc1)C(=O)O (configuration not stated) | 4.99%
10 | CCCc1ccc(C(=O)O)cc1 | 8.62%
11 | O=C(c1cc2ccccc2o1)N1CCN(Cc2ccccc2)CC1 | -3.18%
12 | CCCCC[C@H](O)/C=C/[C@H]1[C@H](O)CC(=O)[C@@H]1C/C=C\CCCC(=O)O | 7.78%
13 | CC(O)[C@@H]1NC(=O)[C@H](Cc2ccccc2)NC(=O)[C@H](C(C)O)NC(=O)[C@H](CCCCN)NC(=O)[C@H](Cc2c[nH]c3ccccc23)NC(=O)[C@H](Cc2ccccc2)NC(=O)[C@H](Cc2ccccc2)NC(=O)[C@H](CC(N)=O)NC(=O)[C@H](CCCCN)NC(=O)[C@@H](NC(=O)CNC(=O)[C@H](C)N)CSSC[C@@H](C(=O)O)NC(=O)[C@H](CO)NC1=O (some centres not stated) | -3.89%
14 | O=P(O)(O)OC[C@H]1O[C@](O)(COP(=O)(O)O)[C@@H](O)[C@@H]1O | 1.63%
15 | CO[C@H]1C[C@H](O[C@@H]2/C(C)=C/C[C@@H]3C[C@@H](C[C@]4(CC[C@H](C)[C@@H](C5CCCCC5)O4)O3)OC(=O)[C@@H]3C=C(C)/C(=N/O)[C@H]4OC/C(=C\C=C\[C@@H]2C)[C@]43O)O[C@@H](C)[C@@H]1O | -1.21%
16 | CC(C)(C)NCC(O)CSc1nc(-c2ccc(C(N)=O)s2)cs1 (configuration not stated) | 15.3%
17 | CC(CN(C)C)CN1c2ccccc2Sc2ccc(C(F)(F)F)cc21 (configuration not stated) | -6.33%
18 | Cc1ncc[nH]1 | 3.25%
19 | CCCCC/C=C\C/C=C\C/C=C\CCCCC(=O)O | -2.17%

Row | Compound | max response
20 | O=C(CCCCCCCCCCCCC1CCCC1)Nc1ccc(S(=O)(=O)c2ccc(NC(=O)CCCCCCCCCCCCC3CCCC3)cc2)cc1 | 4.77%
21 | CC[C@H](C)[C@@H]1NC(=O)[C@H](Cc2ccc(O)cc2)NC(=O)[C@@H](N)CSSC[C@@H](C(=O)N2CCC[C@H]2C(=O)N[C@@H](CC(C)C)C(=O)NCC(N)=O)NC(=O)[C@H](CC(N)=O)NC(=O)[C@H](CCC(N)=O)NC1=O | 3.76%
22 | CCCCCCOC(=O)c1cccnc1 | 6.05%
23 | CC[C@H]1NC(=O)[C@@H](NC(=O)c2ncccc2O)[C@@H](C)OC(=O)[C@H](c2ccccc2)NC(=O)[C@@H]2CC(=O)CCN2C(=O)[C@H](Cc2ccccc2)N(C)C(=O)[C@@H]2CCCN2C1=O | 2%
24 | CN[C@H](CC(C)C)C(=O)N[C@H]1C(=O)N[C@@H](CC(N)=O)C(=O)N[C@H]2C(=O)N[C@H]3C(=O)N[C@H](C(=O)N[C@@H](C(=O)O)c4cc(O)cc(O)c4-c4cc3ccc4O)[C@H](O)c3ccc(c(Cl)c3)Oc3cc2cc(c3O[C@@H]2O[C@H](CO)[C@@H](O)[C@H](O)[C@H]2O[C@H]2C[C@](C)(N)C(O)[C@H](C)O2)Oc2ccc(cc2Cl)[C@H]1O (some centres not stated) | 9.66% and -29.2%
25 | CC[C@H]1OC(=O)C[C@@H](O)[C@H](C)[C@@H](O[C@@H]2O[C@H](C)[C@@H](O[C@H]3C[C@@](C)(O)[C@@H](O)[C@H](C)O3)[C@H](N(C)C)[C@H]2O)[C@@H](CC=O)C[C@@H](C)C(=O)/C=C/C(C)=C/[C@@H]1CO[C@@H]1O[C@H](C)[C@@H](O)[C@@H](OC)[C@H]1OC | 31.7% and -4.31%
26 | [O-][N+](=Nc1ccccc1)c1ccccc1 | -7.74%
27 | O=[n+]1ccn([O-])c2ccccc21 | -0.645%
28 | CC1CCCCN1CCCOC(=O)c1ccccc1 (configuration not stated) | 7.8%
29 | CCN(CC)CCCC(C)Nc1cc(/C=C/c2ccccc2Cl)nc2cc(Cl)ccc12 (configuration not stated) | 0.54%
30 | NC(=O)C1c2ccccc2CCc2ccccc21 | 5.54%
31 | CC(C)(Oc1ccc(C2CCCc3ccccc32)cc1)C(=O)O (configuration not stated) | -10.9%
32 | O=C(O[C@H]1CN2CCC1CC2)N1CCc2ccccc2[C@@H]1c1ccccc1 | 8.58%
33 | O=C1/C(=C\c2cccs2)CCC/C1=C\c1cccs1 | 8.4%
34 | C[C@]12CC[C@@H]3c4ccc(O)cc4CC[C@H]3[C@@H]1CC[C@@H]2OP(=O)(O)O | -26.5%
35 | CCOC(=O)Oc1c(OC)cc(C(=O)O[C@@H]2C[C@@H]3CN4CCc5c([nH]c6cc(OC)ccc56)[C@H]4C[C@@H]3[C@H](C(=O)OC)[C@H]2OC)cc1OC | 3.08%
36 | CC12CCC(C1)C(C)(C)C2=O (configuration not stated) | 3.69%
37 | O=[N+]([O-])c1c(Cl)cccc1-c1c[nH]cc1Cl | 2.84%
